High-throughput results (PubChem BioAssay)
IMPase cell inh: IMPase inhibition in cells; inhibition (IP1 accumulation), % at 46.1 µM; CHO-M1 cells, IP1 accumulation, HTRF TR-FRET ratio; 120,000 tested, under 10 active; active means well fitted curve in the direction sought with a large enough effect in the signal ratio, not every such curve was filed as active; inconclusive means small, poorly fitted or top-dose-only effect, or a change in a side signal; inactive means no such curve, though single readings can be large or run the other way; the % refers to the signal ratio;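 further: cells stimulated with carbachol in lithium chloride buffer; plate controls were DMSO basal wells for no effect and reference inhibitor wells for full effect; higher means more IMPase inhibition seen as more IP1 and lower FRET ratio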
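In this qHTS, compounds (final up to 46 uM) act on CHO-M1 cells that are then activated through the M1 receptor with carbachol, in pH 7.4 buffer containing 50 mM LiCl, for 30 min. IP1 accumulation is quantified by the IP-One immunoassay.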
HTT aggregate: mutant huntingtin aggregation inhibition; PC12 HttQ103-GFP aggregates, Acumen cytometry, 40 h; Potency, µM (highest dose often 46.1 µM), for inactives: at the top dose activity change, negative = inhibition, most hits filed as inhibitors; 1.1% of 220,000 active; further: potency means the concentration at half of the fitted maximal effect; on the % scale 0 is the no-effect control and ±100 the full control effect; nearly all actives have a fitted effect of over 60% in size
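Aggregates are detected as GFP objects 1–25 µm with signal 6 STDEV over background in lysates of induced PC12 cells. These carry Huntingtin exon 1 with 103 glutamines fused to GFP under an ecdysone promoter; compounds titrated.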
HTT ATP protect: protects HTT-Q103 PC12 cells, measured by ATP | 0.14% of 230,000 active | Potency, µM (titrated, usually from 56.4 µM), without a hit: cytoprotection (ATP increase), hits mostly activators | PC12 HTT-Q103 induced, cytoprotection, ATP luminescence, 40 h | AID 1471; further: potency means the concentration at half of the fitted maximal effect; % of control where 0% means no effect; nearly all actives have a fitted effect of over 45% in size
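Huntington model: PC12 line, ecdysone-inducible HTTQ103 exon1–GFP, tebufenozide 100 nM. Test articles in a dose series. Endpoint luminescence from cellular ATP.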
HPGD inh: inhibitors of human 15-hydroxyprostaglandin dehydrogenase (HPGD) | purified HPGD, NADH fluorescence kinetic, PGE2 substrate | Potency, µM, without a hit: at the top dose activity change, negative = inhibition, hits mostly inhibitors | 4.3% of 150,000 active | AID 894; active means well fitted inhibition curve with a large enough effect, not every such curve was filed as active; inconclusive means small, poorly fitted or top-dose-only effect, or another doubt; inactive means no such curve, though single readings can be large or run the other way; further: potency means the concentration at half of the fitted maximal effect; on the % scale 0 is the no-effect control and ±100 the full control effect
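NADH formation kinetics: reaction with 30 uM PGE2 and 1 mM NAD+ (final), 20 nM enzyme, Tris-HCl pH 8 with Tween 20, after 15 min compound preincubation at room temperature. Fluorescence change, last versus first of five reads.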
IMPase Li inh: membrane-permeable IMPase blocker, potentiated with lithium; 0.35% of 210,000 active; Potency, µM (doses to about 59.4 µM), inactives show at the highest dose activity, negative = IMPase inhibition, actives largely listed as inhibitors; AID 1457; CHO-M1 cells, IP1 TR-FRET (IP-One), carbachol + lithium;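 further: IP1 builds up when IMPase is blocked and the TR-FRET signal falls; potency means the concentration at half of the fitted maximal effect; plate controls were basal vehicle for no effect and high inhibitor control for full effect; nearly all actives have a fitted effect of over 50% in size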
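CHO cells stably expressing M1 receptor (2000/well, cultured 16–30 h) treated 30 min at 37C with compound plus low lithium. Cytosolic IP1 by TR-FRET (665/620 ratio and 620 channel) after 10 min lysis; AC50 by Hill fit.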
ALDH1A1 inh: blocks purified human ALDH1A1 activity; P00352; Purified ALDH1A1, NADH fluorescence, propionaldehyde substrate; Potency, µM (titrated, usually from 75.3 µM), for inactives: at the highest dose activity, negative = inhibition, hits mostly inhibitors; 7.3% of 220,000 active; active means well fitted inhibition curve with a large enough effect, not every such curve was filed as active; inconclusive means small, poorly fitted or top-dose-only effect, or another doubt; inactive means no such curve, though single readings can be large or run the other way;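 further: potency means the concentration at half of the fitted maximal effect; plate controls were no enzyme wells and a reference inhibitor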
Target sequence (P00352 whole entry, looked up): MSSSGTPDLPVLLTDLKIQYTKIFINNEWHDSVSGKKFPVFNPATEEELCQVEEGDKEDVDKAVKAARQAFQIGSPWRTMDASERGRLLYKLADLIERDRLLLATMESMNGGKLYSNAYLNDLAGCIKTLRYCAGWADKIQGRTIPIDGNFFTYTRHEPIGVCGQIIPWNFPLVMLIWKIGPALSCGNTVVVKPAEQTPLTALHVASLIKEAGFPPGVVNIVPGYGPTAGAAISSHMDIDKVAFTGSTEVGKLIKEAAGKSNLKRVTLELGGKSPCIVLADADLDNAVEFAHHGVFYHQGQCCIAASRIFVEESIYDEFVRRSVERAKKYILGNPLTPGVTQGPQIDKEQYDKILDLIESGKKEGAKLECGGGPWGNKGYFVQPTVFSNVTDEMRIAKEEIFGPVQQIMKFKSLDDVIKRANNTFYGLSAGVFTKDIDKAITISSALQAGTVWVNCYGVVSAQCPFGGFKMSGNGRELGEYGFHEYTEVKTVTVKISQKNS
* marks the source's active call; other numbers are inactive results; ? = inconclusive; . = not tested or not shown; [ ] = another dose, or the depositor's remark. In the library only some 9.4% were active in any assay of this set; here they are far more common. Unless noted, the call rests on the fitted dose curve; in most records, active means well fitted curve in the direction sought with a large enough effect; inconclusive means small, poorly fitted or top-dose-only effect, or another doubt; inactive means no such curve, though single readings can be large; an effect the other way counts as inactive or inconclusive.

SMILES	IMPase cell inh	HTT aggregate	HTT ATP protect	HPGD inh	IMPase Li inh	ALDH1A1 inh
Nc1nonc1-c1nc2ccccc2n1Cc1c(Cl)cccc1Cl	4	.	.	.	.	.
COc1ccc(C)cc1N(C)C(=O)CCc1nc(-c2ccccc2F)no1	-3	.	.	.	.	.
O=c1cc(O)cc(/C=C\c2ccc(O)c(O)c2)o1	?	.	-33%[1.9 µM]	.	.	.
COc1ccc(-c2cc(C(F)(F)F)nc(SCC(=O)Nc3ccc(O)cc3)n2)cc1OC	6	.	.	.	.	.
Cc1cc2c(N3CCCCC3C)ncnc2s1 (stereo not drawn)	1	?	3%[10 µM]	-9%	-3%	2%
COc1ccc(OC)c(C(=O)COC(=O)C2CC3CCCC(C2)C3=O)c1 (stereo not drawn)	10	-2%	-13%[10 µM]	-24%	44%[38.3 µM]	7.1µM*
Cn1c(=O)c2c(ncn2CC(=O)N/N=C/C=C/c2ccco2)n(C)c1=O	.	-7%[9.22 µM]	6%[10 µM]	.	.	.
CCCN(CC(=O)Nc1ccc(F)c(F)c1F)CC(=O)Nc1c(Cl)cccc1Cl	-2	22%	-22%[10 µM]	.	.	-6%
O=C(O)c1ccc2c(c1)C(=O)N(Cc1ccccc1)C2=O	0	-17%	8%[1.9 µM]	14µM*	15%[38.3 µM]	-11%
Brc1ccc2ncnc(NCc3ccco3)c2c1	-3	8.9µM*	-11%	?	-8%[38.3 µM]	?
N#CCCN(C1CCCCC1)S(=O)(=O)CCOc1ccccc1	-3	-4%	1%[10 µM]	-4%	1%[38.3 µM]	8.9µM*
CCNC(=S)Nc1cc(OCC)c(NC(=O)c2ccco2)cc1OCC	-8	5%	-25%[1.9 µM]	-21%	6%	?
CC#CCN1c2ccccc2[C@]23C[C@@H](C(=O)OC)N(C(=O)CC(C)C)C2=NC(C(=O)OC)=C(C(=O)OC)[C@H]13	.	.	11%[10 µM]	-1%	6%	2%[13.5 µM]
CCOCCCNC(=O)C(c1ccccc1)N(Cc1cccs1)C(=O)c1ccccc1O (stereo not drawn)	.	-1%	6%	.	3%	-12%
Cc1cccc(C(=O)N2CCN(c3ccc([N+](=O)[O-])c(N4CCOCC4)c3)CC2)c1	2	-1%	-14%	-16%	-8%[38.3 µM]	5µM*
CCCCCCCCCCCCCCCCCCNC(=O)OC[C@@H](COP(=O)([O-])OCC[n+]1ccsc1)OC	1	.	43%[1.9 µM]	.	.	.
Cc1ccc(N/C=C/C(=O)c2sc(-c3ccccc3)nc2C)cc1	?	-14%	-26%	-2%	-4%[38.3 µM]	11µM*
Cc1ccc(N=Nc2c(O)c3ccccc3[nH]c2=O)c(S(=O)(=O)N(C)C)c1	.	4%[9.22 µM]	-13%[10 µM]	-1%	0%	14µM*
N#CCc1ccc(C(=O)c2ccccc2F)s1	2[1.84 µM]	-9%	-4%[10 µM]	20µM*	18%[38.3 µM]	-81%
CCc1ccc(/C=C2/C(=O)N(c3ccccc3)C(=S)N2CC(=O)OC)s1	-21	-10%	29%[10 µM]	-17%	-8%	8.9µM*
CC(C)(C)c1ccc(CN2C(=O)CSC2=O)cc1	.	-18%	-23%	.	9%	-3%
CN(C)c1ncc2nc(-c3ccc(Cl)cc3)c(=O)n(CCC#N)c2n1	.	.	3%	.	-4%	?
Cc1[nH]n(-c2ncc(-c3ccccc3)s2)c(=O)c1C(c1ccc(Br)cc1)C(C#N)C#N (stereo not drawn)	.	0%	-1%[10 µM]	10µM*	9%	13µM*
COc1ccc(NC(=O)C2C(c3ccccc3)C2(Cl)Cl)cc1 (stereo not drawn)	.	3%[9.22 µM]	3%[10 µM]	.	.	1%
CC1=NN(Cc2ccccc2)C(=O)/C1=C\c1ccc(N(C)C)cc1	5	19%	9%[10 µM]	-6%	34%[38.3 µM]	14µM*
COc1cc(NC(=O)C2CCCO2)c(OC)cc1NC(=O)c1ccccc1 (stereo not drawn)	11	?	-3%	-4%	1%[38.3 µM]	-7%
O=C(CSc1ccc(-c2cccs2)nn1)N1CCCCC1	-10	8%	-2%[10 µM]	3.5µM*	0%	?
CC(C)(C)c1ccc(O)c(O)c1	.	.	-142%	10µM*	-10%	0.89µM*
